# Results as given in PubChem BioAssay (NCATS).
# Inconclusive results are not listed. A call without a number means that no potency is given here. Active and inactive are the calls of the source. Unless noted, calls follow the shape of the dose curve; as a rule, active = well fitted curve in the direction sought with a large enough effect; inconclusive = small, poorly fitted or top-dose-only effect, or another doubt; inactive = no such curve, though single readings can be large; an effect the other way counts as inactive or inconclusive.
# Assays:
# [1] = Primary redox qHTS assay for identification of artifact compounds. (AID 1845223)
# Method in brief: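 Amplex Red (25 uM) and HRP (250 mU/mL) in HBSS, with compounds for 15 min, then 250 uM DTT for 30 min, room temperature, dark. Fluorescence 525/598 nm read; normalized to DMSO and 10 uM DA3003; Hill fit.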
# [2] = qHTS profiling for inhibitors of Plasmodium falciparum proliferation (AID 504749); also: potency is read from the fitted curve at half-maximal effect; as to all read-outs here: nearly all actives have a fitted effect of over 60% in size; conditions: P. falciparum in erythrocytes, SYBR Green DNA, 72 h; for activity, negative = inhibition: at 28.7 µM (top of the series)
# Method in brief: (§1)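 Three-day growth assay of blood-stage parasites in erythrocytes (0.3% parasitemia, 2.5% hematocrit) at 37 C, 5% CO2, quantified by SYBR Green DNA staining after overnight detergent lysis.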
# 3D7 = test: as above; conditions: P. falciparum in erythrocytes, SYBR Green DNA, 72 h; series mostly up to 28.7 µM
# Method in brief: as §1
# 7G8 = test: as above; conditions: P. falciparum in erythrocytes, SYBR Green DNA, 72 h; series mostly up to 28.7 µM
# Method in brief: as §1
# [3] = qHTS drug screen for cell cycle checkpoint inhibitors in PARPi-resistant BRCA-mutant ovarian cancer cell lines. (AID 1963452; calls by dose curve); conditions: PEO1/OlaR viability, CellTiter-Glo luminescence, 96 h, stronger effect = lower value
# Method in brief: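 PEO1, PEO4 and PEO1/OlaR ovarian cancer cells, 600 per well, exposed 96 h at 37C to a dilution series. Viability read by CellTiter-Glo luminescence, normalized to DMSO and empty wells; activity summarized as Z-AUC.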
# AA1029 = test: qHTS profiling for inhibitors of Plasmodium falciparum proliferation (AID 504749); also: nearly all actives have a fitted effect of over 60% in size; also: potency is read from the fitted curve at half-maximal effect; conditions: P. falciparum in erythrocytes, SYBR Green DNA, 72 h; series mostly up to 28.7 µM
# Method in brief: as §1
# AS120 = test: as above; conditions: P. falciparum in erythrocytes, SYBR Green DNA, 72 h; series mostly up to 28.7 µM
# Method in brief: as §1
# ATS189 = test: as above; conditions: P. falciparum in erythrocytes, SYBR Green DNA, 72 h; series mostly up to 28.7 µM
# Method in brief: as §1
# [4] = measured here: PEO1 parental Z-AUC
smiles,measurement,setting,value
CCC(C)(OC(C)=O)C(=O)O[C@H]1[C@H](OC(C)=O)C[C@@H]2[C@@](C)([C@@H]3C[C@H]4C=CO[C@H]4O3)[C@H](C)C[C@H](OC(C)=O)[C@@]2(COC(C)=O)[C@@]12CO2 (some centres not stated),outcome,[1],inactive
C[C@H](NC(=O)Cc1cc(F)cc(F)c1)C(=O)N[C@@H]1N=C(c2ccccc2)c2ccccc2N(C)C1=O,outcome,[1],inactive
O=C(N1CCOCC1)N1CCN(c2ccc(Cl)cc2)CC1,outcome,[1],inactive
COc1c(C(C)C)cc2c(c1O)[C@@]1(C(=O)O)CCCC(C)(C)C1CC2 (some centres not stated),outcome,[1],inactive
COC(=O)C1(C)CCC(=O)C2(C)c3c(O)cc(C(C)C)cc3C(O)C(OC(C)=O)C12 (configuration not stated),outcome,[1],inactive
CC(CCc1ccc(O)cc1)O[C@@H]1O[C@H](CO[C@H]2OC[C@](O)(CO)[C@H]2O)[C@@H](O)[C@H](O)[C@H]1O (some centres not stated),outcome,[1],inactive
C=CC(C)(O)CC/C=C(\C)C(=O)O[C@H]1[C@H](O)[C@@H](CO)O[C@@H](OC(=O)[C@]23CCC(C)(C)CC2C2=CCC4[C@@]5(C)CC[C@H](O[C@@H]6O[C@H](CO[C@@H]7OC[C@H](O)[C@H](O)[C@H]7O[C@@H]7OC[C@@H](O)[C@H](O)[C@H]7O)[C@@H](O)[C@H](O)[C@H]6O)C(C)(C)C5CC[C@@]4(C)[C@]2(C)CC3)[C@@H]1OC1OC(C)C(O[C@@H]2OC[C@@H](O)[C@H](O[C@@H]3OC[C@@H](O)[C@H](O)[C@H]3O)[C@H]2O)C(O)C1O (some centres not stated),redox activity (% of DA3003),[1],-6.27% [at 11.5 µM] (inactive)
C=CC(C)(C)c1[nH]c2cccc3c2c1C[C@@H]1[C@@H]3[C@@H](OC(C)=O)[C@H](C)CN1C,outcome,[1],inactive
CN1C(=O)c2ccccc2NC(=O)C1Cc1ccccc1 (configuration not stated),outcome,[1],inactive
C[C@@](O)(COc1ccc(C#N)cc1)C(=O)Nc1ccc(C#N)c(C(F)(F)F)c1,outcome,[1],inactive
Cc1cccc(NC(=O)N[C@@H]2N=C(c3ccccc3)c3ccccc3N(C)C2=O)c1,outcome,[1],inactive
Clc1ccc(N2C[C@H]3CC[C@@H](C2)N3)nn1,outcome,[1],inactive
COc1cc(C(=O)O[C@H]2[C@@H]3C=CO[C@@H](O[C@@H]4O[C@H](CO)[C@@H](O)[C@H](O)[C@H]4O)[C@@H]3[C@@]3(CO)O[C@@H]23)ccc1O,outcome,[1],inactive
CN1[C@@H]2CC[C@H]1CC(OC(=O)C1C=Nc3ccccc31)C2 (some centres not stated),outcome,[1],inactive
C=C(C)[C@H]1O[C@H]2CC[C@@]3(C)[C@@](O)(CC[C@H]4[C@@H]5OC(C)(C)[C@H]6C[C@@H]7C(=C)Cc8c(Cl)cc9[nH]c(c5c9c8[C@@]76O)[C@@]43C)[C@]23O[C@@H]3[C@H]1O,outcome,[1],inactive
COC(=O)C1(C)CCC(O)C2(C)c3c(O)cc(C(C)C)cc3C(O)C(OC(C)=O)C12 (configuration not stated),outcome,[1],inactive
CC1=CC2/C=C(\C)CCC(O)C3OC(C)(C)OC3CC(=O)OC23C(=O)NC(CC(C)C)C3C1C (configuration not stated),outcome,[1],inactive
C/C=C(\C)C(=O)OC1CC2C(CC=C3CC(OC4CC(OC)C(OC5CC(OC)C(OC6OC(C)C(OC7OC(CO)C(O)C(O)C7O)C(OC)C6O)C(C)O5)C(C)O4)CCC32C)C2(O)CCC(C(C)=O)C12C (configuration not stated),redox activity (% of DA3003),[1],4.57% [at 11.5 µM] (inactive)
COC1C(O)C(OC2CCC3(C=O)C(CCC4C3CCC3(C)C(C5=CC(=O)OC5)CCC43O)C2)OC(C)C1OC1OC(CO)C(O)C(O)C1O (configuration not stated),outcome,[1],inactive
Clc1ccc(OCC2=NCCN2)cc1Cl,outcome,[1],inactive
C=C1[C@@H]2CC[C@@]3(C)[C@H](c4ccoc4)OC(=O)C[C@]13O[C@H]1CC(=O)C(C)(C)[C@H](C(OC(C)=O)C(=O)OC)[C@]12C (some centres not stated),outcome,[1],inactive
CC[C@H]1CN2CC[C@H]1C[C@@H]2[C@@H](O)c1ccnc2ccc(OC)cc12,outcome,[1],inactive
C[C@@H]1C(=O)O[C@H]2[C@H](O)[C@@]34[C@@H]5OC(=O)[C@@]3(O[C@@H]3OC(=O)[C@@H](O)[C@@]34[C@H](C(C)(C)C)[C@H]5O)[C@@]12O,outcome,[1],inactive
O=C1C[C@@H]2OCC=C3CN4CC[C@]56c7ccccc7N1[C@H]5[C@H]2[C@H]3C[C@H]46,outcome,[1],inactive
CC1=C2C(=O)C3[C@@H](CC=C4C[C@@H](O)CC[C@@]43C)[C@@H]2CC[C@]12O[C@@H]1C[C@H](C)CN[C@H]1[C@H]2C (some centres not stated),outcome,[1],inactive
CCN1C[C@]2(COC)[C@H](O)C[C@H](OC)[C@]34[C@@H]5C[C@]6(O)[C@H](OC(=O)c7ccccc7)[C@@H]5[C@@](O)([C@H]([C@H](OC)[C@H]23)[C@@H]14)[C@@H](O)[C@@H]6OC,outcome,[1],inactive
CC(C)(O)[C@H]1O[C@H]2CC[C@@]3(C)[C@@](O)(CC[C@H]4Cc5c([nH]c6ccccc56)[C@@]43C)C2=CC1=O,outcome,[1],inactive
COc1cc2c(cc1OC)[C@@]13CCN4CC5=CCO[C@H]6CC(=O)N2[C@H]1[C@H]6[C@H]5C[C@H]43,outcome,[1],inactive
CC1C/C=C/C(O)C(O)CC/C=C/c2cc(O)cc(O)c2C(=O)O1 (configuration not stated),outcome,[1],inactive
COC(=O)[C@@]12C(=O)C(C)C(=O)[C@]1(C)C(C)=C[C@H]1[C@]3(C=O)CC[C@H](OC(C)=O)C(C)(C)[C@H]3CC[C@@]12C (some centres not stated),outcome,[1],inactive
COC1=CC(=O)O[C@@H](CCc2ccccc2)C1,outcome,[1],inactive
CC(C)C1(OO)C=C2C(=O)CC3C(C)(C(=O)O)CCCC3(C)C2CC1 (configuration not stated),outcome,[1],inactive
CCCN1CCO[C@H]2c3cc(O)ccc3OC[C@@H]21,outcome,[1],inactive
COC1CC(O[C@H]2CC[C@]3(C=O)C4CC[C@]5(C)[C@@H](C6=CC(=O)OC6)CC[C@]5(O)[C@@H]4CC[C@]3(O)C2)OC(C)C1O[C@@H]1O[C@H](CO)[C@@H](O)[C@H](O)[C@H]1O (some centres not stated),outcome,[1],inactive
C[C@H]1C(=O)O[C@H]2[C@H](O)[C@]34C5OC(=O)[C@]3(O[C@@H]3OC(=O)[C@H](O)C34[C@H](C(C)(C)C)[C@H]5O)C12O (some centres not stated),outcome,[1],inactive
CN(C)CCc1c[nH]c2ccc(CN3CCN(C)S3(=O)=O)cc12,outcome,[1],inactive
CCN1C[C@]2(COC(=O)c3ccccc3N3C(=O)C[C@H](C)C3=O)CC[C@H](OC)[C@@]34[C@@H]5C[C@H]6[C@H](OC)[C@@H]5[C@](O)(C[C@@H]6OC)[C@](O)([C@@H](OC)[C@H]23)[C@@H]14,outcome,[1],inactive
[Cl-].[Cl-].[Hg+2],Potency,[2]; parasite line A,7.94 µM (active)
same,Potency,[2]; parasite line B,8.91 µM (active)
same,Potency,3D7,12.6 µM (active)
same,Potency,7G8,11.2 µM (active)
C/C=C(\C)C(=O)OC1CC2C(C)(C)OC(=O)CC(OC(C)=O)C2(C)C2CC(OC(=O)C(C)C)C3(C)C(c4ccoc4)CC4OC43C12C (configuration not stated),outcome,[1],inactive
COc1cc(C)[nH]c(=O)c1CNC(=O)c1c(C)n([C@H](C)C2CCOCC2)c2ccccc12,Z-AUC,[3],0.466 (inactive)
same,Z-AUC,[3]; [4],0.504
same,Z-AUC,[3]; measured here: PEO4 Z-AUC,0.135
C[C@]12CC[C@H]3[C@@H](CC[C@@]45O[C@@H]4C(O)=C(C#N)C[C@]35C)[C@@H]1CC[C@@H]2O,Z-AUC,[3],0.0842 (inactive)
same,Z-AUC,[3]; [4],0.943
same,Z-AUC,[3]; measured here: PEO4 Z-AUC,0.794
O=[N+]([O-])C(Br)(CO)CO,"activity, negative = inhibition",[2]; parasite line A,4.06% (inactive)
same,"activity, negative = inhibition",[2]; parasite line B,-7.41% (inactive)
same,Potency,3D7,inactive
same,Potency,7G8,inactive
same,Potency,AA1029,inactive
same,Potency,AS120,inactive
same,Potency,ATS189,inactive
Oc1ccc2c3c1O[C@H]1[C@H](N(CCCl)CCCl)CC[C@@]4(O)[C@@H](C2)N(CC2CC2)CC[C@]314,redox activity (% of DA3003),[1],-0.579% [at 11.5 µM] (inactive)
C=CCN1CC[C@]23c4c5ccc(O)c4O[C@H]2[C@@H](O)C=C[C@H]3[C@H]1C5,"activity, negative = inhibition",[2]; parasite line A,-14.2% (inactive)
same,"activity, negative = inhibition",[2]; parasite line B,6.2% (inactive)
same,Potency,3D7,inactive
same,Potency,7G8,inactive
same,Potency,AA1029,inactive
same,Potency,AS120,inactive
same,Potency,ATS189,inactive
CC1=C2C[C@H]3[C@@H](CC=C4C[C@@H](O)CC[C@@]43C)[C@@H]2CC[C@]12O[C@@H]1C[C@H](C)CN[C@H]1[C@H]2C,outcome,[1],inactive
same,Z-AUC,[3],-0.41 (inactive)
same,Z-AUC,[3]; [4],-0.348
same,Z-AUC,[3]; measured here: PEO4 Z-AUC,-0.0838
